Drawing on PubChem BioAssay AID1347418 (Sanford-Burnham Center for Chemical Genomics, 2020), this text covers inhibition for 67 compounds.

The campaign covered roughly 1,300 compounds. About 750 (58%) were called active. Some of the results follow. Values without a mark were called inactive. Residues, ends and D or L forms follow the SMILES beside them. *: point of attachment. Cbz = O=C(OCc1ccccc1)*

The assay deals with Sulfhydryl oxidase 1 (Homo sapiens) (UniProt O00391). In words: inhibition of human sulfhydryl oxidase QSOX1 – biochemical, ROS-Glo H2O2 luminescence, HTS, primary screen (AID 1347418). The conditions noted are these: recombinant QSOX1, ROS-Glo H2O2 luminescence; at 12.5 µM; hits give high values; active = any value above zero.
Sequence of Sulfhydryl oxidase 1 (Homo sapiens) (O00391 whole entry, looked up): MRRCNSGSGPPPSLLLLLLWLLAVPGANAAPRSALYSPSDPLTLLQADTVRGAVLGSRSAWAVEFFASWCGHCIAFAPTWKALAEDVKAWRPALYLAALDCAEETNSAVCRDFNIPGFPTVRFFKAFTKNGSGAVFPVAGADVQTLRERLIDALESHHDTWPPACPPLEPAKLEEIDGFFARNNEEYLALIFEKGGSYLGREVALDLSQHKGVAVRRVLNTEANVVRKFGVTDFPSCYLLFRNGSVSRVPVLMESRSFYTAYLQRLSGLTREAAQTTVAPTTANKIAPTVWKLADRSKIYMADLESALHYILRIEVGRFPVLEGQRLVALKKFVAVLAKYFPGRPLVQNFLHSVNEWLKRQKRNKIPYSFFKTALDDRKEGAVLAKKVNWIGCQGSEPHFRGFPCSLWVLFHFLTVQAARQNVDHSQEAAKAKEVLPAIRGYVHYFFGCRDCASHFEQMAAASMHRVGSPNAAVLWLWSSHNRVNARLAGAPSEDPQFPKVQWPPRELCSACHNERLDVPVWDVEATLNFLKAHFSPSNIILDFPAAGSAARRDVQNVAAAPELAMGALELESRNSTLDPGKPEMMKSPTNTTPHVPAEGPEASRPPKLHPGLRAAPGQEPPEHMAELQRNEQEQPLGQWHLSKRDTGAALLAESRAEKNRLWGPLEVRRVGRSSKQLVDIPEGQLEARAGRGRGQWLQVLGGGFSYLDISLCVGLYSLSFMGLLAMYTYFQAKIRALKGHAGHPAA
Consider `CCc1cccc2c3c([nH]c12)C(CC)(CC(=O)O)OCC3` (configuration not stated), for which the inhibition (usually the relative decrease from the control value, in per cent) was 9.9% (active).

With `CC(C)COCC(CN(Cc1ccccc1)c1ccccc1)N1CCCC1` (configuration not stated), the inhibition was 9.6% (active).

For `C=CCN1CCc2c(cc(O)c(O)c2Cl)C(c2ccccc2)C1` (configuration not stated), the inhibition was 31.6% (active).

Take `CN(C)CCC=C1c2ccccc2CCc2ccccc21`: the inhibition was -4.4%.

As for `CC(C)(Oc1ccc(CCNC(=O)c2ccc(Cl)cc2)cc1)C(=O)O`, the inhibition was -3.3%.

For `NC(Cc1cccc(-c2ccccc2CP(=O)(O)O)c1)C(=O)O` (configuration not stated), the inhibition was -2%.

For `NC1(C(=O)O)CC1`, the inhibition was 5.5% (active).

Consider `CCNc1nc2c(ncn2[C@H]2C[C@H](O)[C@@H](CO)O2)c(=O)[nH]1`, for which the inhibition is -0.7%.

As for `CC(C)c1cccc(C(C)C)c1N1C(=O)c2ccc(O)cc2C1=O`, the inhibition is 0.3% (active).

As to `N[C@@H]1CONC1=O`, the inhibition was -12.8%.

Take `NC(N)=NCCC[C@H](N)C(=O)O`: the inhibition is 6% (active).

On to `CC(C)(C)NCC(O)c1cc(O)cc(O)c1` (configuration not stated), for which the inhibition was -2%.

For `Nc1ncnc2c1c(I)cn2[C@@H]1C[C@H](N)[C@@H](O)[C@H]1O`, the inhibition was 2.7% (active).

Regarding `C[C@]12CC[C@@H]3c4ccc(O)cc4CC[C@H]3[C@@H]1CC[C@@H]2O`, the inhibition is 5.6% (active).

Turning to `N#C/C(=C\c1ccc(O)c(O)c1)C(=O)c1ccc(O)c(O)c1`, the inhibition was 17.4% (active).

For the compound `OCCN1CCN(CCCN2c3ccccc3Sc3ccc(C(F)(F)F)cc32)CC1`, the inhibition was 43.6% (active).

For `CCCc1c(-c2ccc(O)cc2)nn(-c2ccc(O)cc2)c1-c1ccc(O)cc1`, the inhibition is 17.5% (active).

Take `CN1CCC(=C2c3ccccc3C=Cc3ccccc32)CC1`: the inhibition is 2.2% (active).

In the case of `c1cc(CN2CCCCC2)cc(OCCCNc2nc3ccccc3s2)c1`, the inhibition is 3.8% (active).

In the case of `CC(C)[C@H](NC(=O)OCc1ccccc1)C(=O)N[C@H](C=O)Cc1ccccc1` (Cbz-Val-Phe-aldehyde), the inhibition was -1.6%.

As to `O=C(O)/C(=C/c1c(C(=O)O)[nH]c2cc(Cl)cc(Cl)c12)c1ccccc1`, the inhibition is 3.9% (active).

Turning to `O=c1cc(N2CCOCC2)oc2c(-c3ccccc3)cccc12`, the inhibition was -2.2%.

Regarding `COC1=C(OC)C(=O)c2ccccc2C1=O`, the inhibition was 6.2% (active).

For the compound `NC1C=CC=C(C(=O)O)C1` (configuration not stated), the inhibition was -2.2%.

With `C#CCn1c(=O)c2c(ncn2C)n(C)c1=O`, the inhibition was -0.9%.

Regarding `NCCNC(=O)c1ncsc1-c1cccc(F)c1`, the inhibition was 0.5% (active).

In the case of `NS(=O)(=O)c1cc2c(cc1Cl)NC=NS2(=O)=O`, the inhibition was 2.5% (active).

As to `Cn1c(=O)c2[nH]c(C3CCCC3)nc2n(C)c1=O`, the inhibition is 3.9% (active).

On to `Oc1cc2c(cc1O)CN(C(=S)NCCc1ccc(Cl)cc1)CCC2`, for which the inhibition was 25.5% (active).

Consider `CC12CC3CC(C)(C1)CC(N)(C3)C2`, for which the inhibition was 3.5% (active).

In the case of `O=C(O)c1ccccc1Nc1cccc(OCc2ccc3ccccc3n2)c1`, the inhibition was 7.4% (active).

Take `NC(=O)C(=O)O`: the inhibition is -8.6%.

As to `NC(=O)c1ncn([C@@H]2O[C@H](CO)[C@@H](O)[C@H]2O)n1`, the inhibition is -3.1%.

Consider `COCCc1ccc(OCC(O)CNC(C)C)cc1` (configuration not stated), for which the inhibition is -2%.

Turning to `Cn1c(=O)[nH]c2ncn(C)c2c1=O`, the inhibition was 3% (active).

For `Cc1nc(N=NC2=[C+]C3=C(C=C([N+](=O)[O-])[C+]=C3S(=O)(=O)[O-])C(S(=O)(=O)[O-])=[C+]2)c(COP(=O)([O-])O)c(C=O)c1O`, the inhibition was 2.8% (active).

As to `N#C/C(=C\c1ccc(O)c(O)c1)C(=O)NCCc1ccccc1`, the inhibition was 28.3% (active).

`Cn1c(=O)c2c(ncn2C)n(C)c1=O`: the inhibition is -0.6%.

With `COc1ccc2cc([C@H](C)C(=O)O)ccc2c1`, the inhibition is -0.6%.

On to `NC(=O)c1ccc2[nH]ccc2c1`, for which the inhibition was 0.6% (active).

Regarding `CN1CC(O)C(O)C(O)C1CO` (configuration not stated), the inhibition is 3.8% (active).

With `OCC1NCC(O)C(O)C1O` (configuration not stated), the inhibition is 0.3% (active).

In the case of `COc1ccc2c(c1)c(CC(=O)O)c(C)n2Cc1ccc(Cl)cc1`, the inhibition was -5.1%.

`CC(N=C(NC#N)Nc1ccncc1)C(C)(C)C` (configuration not stated): the inhibition is 4.4% (active).

As to `CCCCC1C(=O)N(c2ccccc2)N(c2ccccc2)C1=O`, the inhibition was -5.9%.

As to `CCCCC[C@H](CC(=O)NO)C(=O)N[C@H](C(=O)N1CCC[C@H]1CO)C(C)C`, the inhibition is -6.2%.

As to `COc1cc2c(cc1OC)C1CC(=O)C(CC(C)C)CN1CC2` (configuration not stated), the inhibition was 2.6% (active).

`Clc1ccc(N2CCN(Cc3c[nH]c4ncccc34)CC2)cc1`: the inhibition was 24.1% (active).

As to `OC(CCN1CCCCC1)(c1ccccc1)C1CCCCC1` (configuration not stated), the inhibition is -2.5%.

As to `CC(=O)N[C@H](C(=O)O)C(C)(C)SN=O`, the inhibition is -3.3%.

Regarding `CC1CN(S(=O)(=O)c2cccc3cnccc23)CCN1` (configuration not stated), the inhibition is 3% (active).

Consider `CSc1ccc2c(c1)N(CCC1CCCCN1C)c1ccccc1S2` (configuration not stated), for which the inhibition was 46.5% (active).

Take `CC(C)NCC(O)COc1ccc(CC(N)=O)cc1` (configuration not stated): the inhibition was -2%.

For the compound `CCCCc1oc2ccccc2c1C(=O)c1cc(I)c(OCCN(CC)CC)c(I)c1`, the inhibition was -1%.

For `O=C(O)Cc1ccc(O)c(O)c1`, the inhibition was 5.6% (active).

For the compound `O=C(O)c1cccnc1C(=O)O`, the inhibition is -3%.

`CCOC(=O)c1cnc2c(cnn2CC)c1NN=C(C)C`: the inhibition was 0.7% (active).

As for `C[C@](N)(Cc1ccc(O)cc1)C(=O)O`, the inhibition was -2.7%.

As for `CCCCCCCCCCC(C)(C)C(=O)Nc1c(OC)cc(OC)cc1OC`, the inhibition was -1%.

Turning to `Nc1cc(=O)[nH]c(N)n1`, the inhibition was 2% (active).

On to `O=[N+]([O-])c1cccc2cn[nH]c12`, for which the inhibition was -7.7%.

`O=C(O)c1cccnc1Nc1cccc(C(F)(F)F)c1`: the inhibition was 3.2% (active).

Consider `CCN(CC)CCNC(=O)c1cc(Cl)c(N)cc1OC`, for which the inhibition was -4.7%.

Regarding `COc1ccc2[nH]cc(CCNC(C)=O)c2c1`, the inhibition was 5.6% (active).

In the case of `NNCCc1ccccc1`, the inhibition was -0.4%.

With `O=c1[nH]cc(F)c(=O)[nH]1`, the inhibition is 0.8% (active).

For the compound `CC(=O)NNC(=O)N1Cc2ccccc2Oc2ccc(Cl)cc21`, the inhibition was 2.6% (active).
